Measurements: the supplement of paper PMC5499739
Over roughly 16,000 sequences, “Z-score” has its median near -0.37; the highest 2% begin near 3.2. For the sample, the highest values were picked, then their nearest neighbours and some sequences at random.

The sequences below were run on RBM10 RRM1-ZnF (GST-tagged construct) (assay: RNAcompete 7-mer binding Z-score; higher = stronger binding preference).
Method in brief: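 Each heptamer motif was given a one-sided Z-score for enrichment across the probes that contained it. GST-tagged RBM10 constructs (20 pmol) were combined with 1.5 nmol of a designed pool of 241 399 RNAs of up to 41 nt, transcribed from microarray-derived DNA templates. Binding took place in 1 ml Hepes pH 7.8 buffer containing KCl, NaCl, glycerol, DTT, BSA and glutathione Sepharose beads for 30 min at 4°C. After four 2-min washes at 4°C, bound RNA was identified by microarray hybridisation.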

| Sequence | RNAcompete 7-mer binding Z-score |
| --- | --- |
| UAAGGGA | 3.27 |
| GAAGUGC | 0.29 |
| ACGGGGG | 3.27 |
| AGGUGGA | 3.15 |
| GCACCCU | -0.496 |
| AACGGGU | 3.03 |
| GUGGAAG | 3.83 |
| GGGUAGC | 2.73 |
| CGGUGGG | 3.2 |
| CAUGAGG | 1.03 |
| CAUUCUU | -0.789 |
| GUAGAGG | 3.56 |
| AACGGCA | 0.42 |
| AUAGCCU | -0.724 |
| CGCGGGG | 2.15 |
| CGUAUGC | -0.542 |
| GGCUUAA | -0.0122 |
| GGCAGUC | 0.28 |
| CUACUGA | -0.659 |
| UCUGGGG | 1.39 |
| GGGGGUG | 4.02 |
| CCCAAUG | -0.662 |
| AAAAGGU | 2.33 |

| Sequence | RNAcompete 7-mer binding Z-score |
| --- | --- |
| GAGGGCU | 1.3 |
| ACAGGGU | 2.94 |
| GCGGUGG | 2.85 |
| GGCGCAU | 0.183 |
| UGACCAC | -0.49 |
| CUAAUUG | -0.617 |
| AGGGUUG | 3.8 |
| GGGGAGG | 3.64 |
| GGUGGUU | 2.61 |
| GGAAAAG | 3.24 |
| GCGAAAA | 0.0528 |
| ACACGGC | -0.191 |
| UGGCGGG | 3.47 |
| AGGUUCA | -0.0285 |
| CACUCGC | -0.604 |
| AGGUAAA | 1.82 |
| UCGGGAG | 1.12 |
| CCGGGGA | 1.27 |
| UGGGAUG | 3.61 |
| UGGCGUA | 0.316 |
| UGGAUGC | 1.17 |
| CUAGGAG | 0.608 |
| GGGGGCA | 2.92 |

| Sequence | RNAcompete 7-mer binding Z-score |
| --- | --- |
| GUAGAUG | 1.93 |
| CGACGCA | -0.36 |
| CGUUCUA | -0.811 |
| UCAGCGG | 0.309 |
| UCCGAUA | -0.746 |
| GGGAUUG | 3.5 |
| ACUAGUG | 0.0983 |
| UAGGGAC | 1.79 |
| CGAGGUU | 0.846 |
| CGGUCUU | -0.607 |
| CUCGUGC | -0.789 |
| GGACUAU | 0.000789 |
| UGUUAUC | -0.457 |
| CGGAAAG | 1.84 |
| CUCAAUC | -0.769 |
| GACUUGA | -0.496 |
| CAGGUAG | 2.32 |
| CACAUGU | -0.448 |
| GUGGGAG | 4.08 |
| AGGGGGA | 2.47 |
| GGGUAAG | 4.39 |
| UGGGAAU | 2.53 |
| GGUGAGG | 4.5 |

| Sequence | RNAcompete 7-mer binding Z-score |
| --- | --- |
| ACAUUGG | 0.553 |
| AGGGGCU | 1.35 |
| GAUGGAA | 3.36 |
| CAGCUCG | -0.704 |
| UGACCCC | -0.246 |
| CGGAAGC | 0.283 |
| CGGUGAG | 1.42 |
| AGAUGUG | 0.936 |
| AAACUAG | -0.327 |
| UAGGGGG | 3.97 |
| GUGGGUC | 2.36 |
| GAAUGGC | 1.27 |
| UCUGACG | -0.535 |
| AAAGGAA | 3.32 |
| CCGCACC | -0.509 |
| UGGGGUU | 3.29 |
| GGGGAGC | 2.29 |
| CGCGUGC | -0.223 |
| GAGAUGU | 0.361 |
| UUUCGUA | -0.779 |
| ACUUGCU | -0.74 |
| ACGAUUA | -0.366 |
| GUGGCGC | 0.992 |
